Assay results as given in PubChem BioAssay (NCI).
Compounds without any hit were thinned out: in the full panel of roughly 83,000, 20% have a hit.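 Activity criterion: percent growth below 10, measured after cells in 96-well plates were exposed to a single compound concentration for 48 hours.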 A number with no mark means an inactive call. Active and inactive are the calls of the source.

Columns and labels:
Experiment in all cases: NCI-60 one-dose screen, 48 h (100 = growth as untreated, 0 = no growth, -100 = all killed)
Conditions in all cases: 10 µM unless noted
[1] = tested on: NCI-H23 lung
[2] = tested on: NCI-H226 lung
[3] = tested on: NCI-H322M lung
[4] = tested on: HOP-62 NSCLC
[5] = tested on: NCI-H460 lung
[6] = tested on: HOP-92 NSCLC
[7] = tested on: NCI-H522 lung
[8] = tested on: A549/ATCC NSCLC
[9] = tested on: 786-0 renal
[10] = tested on: COLO 205 colon
[11] = tested on: DU-145 prostate
[12] = tested on: K-562 leukemia
[13] = tested on: MALME-3M melanoma
[14] = tested on: MDA-MB-231 breast
[15] = tested on: RXF 393 renal
[16] = tested on: SF-268 CNS
[17] = tested on: SF-295 CNS
[18] = tested on: SF-539 CNS
[19] = tested on: UACC-257 melanoma
[20] = tested on: M14 melanoma

SMILES	growth [1]	growth [2]	growth [3]	growth [4]	growth [5]	growth [6]	growth [7]	growth [8]	growth [9]	growth [10]	growth [11]	growth [12]	growth [13]	growth [14]	growth [15]	growth [16]	growth [17]	growth [18]	growth [19]	growth [20]
CCCCC(NC(=O)CN1C(=O)/C(=C/C(C)=C/c2ccccc2)SC1=S)C(=O)O (stereo not given)	94.8%	93.9%	103%	93%	102%	62.8%	93.8%	98.5%	104%	119%	111%	107%	91.8%	92.7%	105%	100%	95%	101%	104%	96.6%
COc1ccc(/C=N\Nc2nc(SCC(C)C)nc(-c3ccc(OC)cc3)c2C#N)cc1	57.2%	-14.8% (active)	22.5%	-2.99% (active)	-11.1% (active)	15.1%	54%	11.4%	-48.2% (active)	50.1%	65.2%	74.6%	60.1%	43.5%	34.5%	50.9%	-5.63% (active)	52.6%	88.1%	77.6%
Cc1nc2sc(C(=O)Nc3cccc(Cl)c3C)c(N)c2cc1C(O)c1ccccc1 (stereo not given)	19.8%	43.5%	49.8%	33.6%	3.15% (active)	30%	4.83% (active)	16.2%	16.5%	-0.762% (active)	10.7%	6.05% (active)	50.2%	15.3%	46.2%	24%	26.9%	0.0688% (active)	57%	7.42% (active)
CC(=NCc1ccccc1)c1ccc(O)cc1O	97.5%	101%	103%	101%	107%	76.2%	111%	100%	105%	105%	112%	96.6%	93.8%	96.9%	122%	101%	123%	97.8%	88.1%	104%
CN1CCN(c2ccc(Nc3ncc(C(N)=O)c(NCCCNC(=O)C4CCC4)n3)cc2)CC1	70.4%	62.1%	75.8%	34%	78.9%	113%	77.3%	78.2%	90.2%	-5.21% (active)	67.6%	41.7%	76.6%	11.6%	20.4%	80.6%	81.3%	11.1%	119%	80%
CN1CCN(c2ccc(/C=C/C(=O)c3ccc(O)cc3)cc2)CC1	93.9%	97%	101%	97.7%	101%	74.8%	88%	97.7%	98.8%	113%	93.2%	90.1%	99%	94.8%	95.3%	95.8%	95.1%	91.9%	96.1%	95.8%
COC(=O)c1nc(-c2ccc(C)cc2)oc1Sc1ccc(C)cc1	105%	104%	99.2%	94%	107%	87.9%	78.7%	97.6%	95.7%	102%	110%	82%	122%	96.1%	108%	103%	114%	96.8%	102%	93.2%
